# Source: PubChem BioAssay (Tox21)
# Inconclusive results are not listed. Entries that show only a call come without a potency. A number with no mark means an inactive call. The source made the active and inactive calls. Calls follow the shape of the dose curve; as a rule, active = well fitted cell-killing curve with a large enough effect in the repeat runs; inconclusive = weak or mixed curves, or effect the other way; inactive = flat fitted curve, though single readings scatter.
# Experiment: qHTS RealTime-Glo MT Cell Viability Assay in HEK293 cells - 32 hour (AID 1224868); also: nearly all actives have a fitted effect of over 50% in size; as to activity change, negative = cytotoxic: top concentration of the series differs between compounds
# Settings: RealTime-Glo luminescence; series mostly up to 76.8 µM
# Text: National Center for Advancing Translational Sciences [NCATS]
# NIH Chemical Genomics Center [NCGC]
# U.S. Environmental Protection Agency [EPA]
# National Institutes of Environmental Health Sciences [NIEHS]
# National Toxicology Program [NTP]
# U.S. Food and Drug Administration [FDA]
# Measure of cell viability is critical in the cell-base assay. Analysis of cell viability is necessary for the characterization of cell responses to cytotoxic drugs and environmental stress. A RealTime-Glo MT Cell Viability Assay to monitor cell viability in real time of continues cell culture during 40 hours of compound treatment was used to screen Tox21 10K library compounds in Hek293 cells. The RealTime-Glo MT Cell Viability Assay is a nonlytic, homogeneous, bioluminescent method to measure cell viability in real time using a simple, plate-based method. The assay involves adding NanoLuc luciferase and a cell-permeant prosubstrate to cells in culture. Viable cells reduce the proprietary prosubstrate to generate a substrate for NanoLuc luciferase. This substrate diffuses from cells into the surrounding culture medium, where it is rapidly used by the NanoLuc Enzyme to produce a luminescent signal. The signal correlates with the number of viable cells, making the assay well suited for cytotoxicity studies.
# Tox21 Assay Protocol Summary:
# The mixture of Hek293 cell suspension and reagents were dispensed at 600cells/6 ul/well in 1536-well tissue culture treated black solid bottom plates using a Multidrop dispenser. After the assay plates were incubated at a 37 C/5% CO2 incubator for 5 hours, 23 nL of compounds dissolved in DMSO, positive and negative controls was transferred to the assay plate by a pintool work station. The plates were incubated at 37 C for 40 hours. The luminescence intensity were measured at 0h, 8h, 16h, 24h, 32h and 40h time points using ViewLux plate reader during compound treatment.
# Potency is read from the fitted curve at half-maximal effect.
Compound,Potency,"activity change, negative = cytotoxic"
Cc1cc(O)ccc1N,49.2 µM (active),
CC(=O)/C(C)=C/C1C(C)=CCCC1(C)C (stereo not given),inactive,
O=C(NN1CCCC1)NS(=O)(=O)c1ccc(Cl)cc1,inactive,
CC(C)CC=O,inactive,
Cc1nc2ccccc2n1Cc1ccc(Cl)cc1,1.69 µM (active),
CCCCOc1cc(C(=O)OCCN(CC)CC)ccc1N,inactive,
CCCCCCc1ccc(N)cc1,inactive,
O=C(CC(=O)c1ccccc1)c1ccccc1,inactive,
CC[C@H](C)[C@H](N)C(=O)O,inactive,
O=C(O)Cn1c(C(=O)Nc2nc(-c3ccccc3Cl)cs2)cc2ccccc21,inactive,
NC[C@H]1O[C@H](O[C@H]2[C@H](O)[C@@H](O[C@H]3O[C@H](CO)[C@@H](O)[C@H](N)[C@H]3O)[C@H](N)C[C@@H]2N)[C@H](O)[C@@H](O)[C@@H]1O,,12.4% [at 6.97 µM]
O=C(c1ccccc1)c1ccc2n1CCC2C(=O)O (stereo not given),inactive,
Cn1c(=O)c2c(ncn2CC(O)CO)n(C)c1=O (stereo not given),inactive,
CC(C)(C)c1cc(O)c(C(C)(C)C)cc1O,24.5 µM (active),
O=C(c1ccc(O)cc1)c1ccc(O)cc1,inactive,
CC(C)CCCCCCOC(=O)c1ccc(C(=O)OCCCCCCC(C)C)c(C(=O)OCCCCCCC(C)C)c1,inactive,
O=C(O)[C@@H]1[C@H]2C[C@H]3c4[nH]c5ccccc5c4CCN3C[C@@H]2CC[C@@H]1O,inactive,
CCCCOC(=O)/C=C\C(=O)OCCCC,inactive,
COc1cc(C(C)(C)C)c(O)c(C(C)(C)C)c1,inactive,
c1ccc(-c2nc[nH]c2-c2ccccc2)cc1,inactive,

Compound,Potency,"activity change, negative = cytotoxic"
S=C(S)NCCNC(=S)S,inactive,
O=C1Nc2cc(Cl)ccc2Oc2ccccc21,inactive,
CC[C@H](C)[C@@H](C(=O)O)n1sc2ccccc2c1=O,inactive,
C1CCC2OC2C1 (stereo not given),inactive,
CCCCCOC(=O)c1ccc(O)cc1,44.2 µM (active),
CC(=O)N(CC(=O)N(C)C)c1ccccc1,inactive,
CCCc1ccccc1,inactive,
CC(C)(C)c1ccc(S)cc1,inactive,
CC(=O)NCCCS(=O)(=O)O,inactive,
O=S1(=O)c2cccc3cccc(c23)N1CCCN1CCN(c2ccc(F)cc2)CC1,inactive,
CC(C(=O)O)c1ccc(-c2ccccc2)c(F)c1 (stereo not given),inactive,
CCN(CC)CCOC(=O)C1(c2ccccc2)CCCC1,inactive,
COc1ccc2[nH]c(S(=O)Cc3ncc(C)c(OC)c3C)nc2n1 (stereo not given),inactive,
CCCCCC/C=C/C=O,inactive,
Cc1ncsc1CCO,inactive,
Cc1ccc(C)o1,inactive,
COC(=O)C(C)=O,inactive,
C1=Cc2ccccc2C1,inactive,
CCN(CC)CCNC(C(=O)OCCC(C)C)c1ccccc1 (stereo not given),inactive,
O=[N+]([O-])c1cccc(Cl)c1Cl,inactive,
